This is one part of a sample in which hits are shown more often than they occur.
ROC1-CUL1 inh: blocks human RBX1-Cullin-1 di-ubiquitin formation; in vitro K48 di-Ub FRET, acceptor:donor ratio, 45 min; P62877+Q13616; inhibition, % at 10 µM; 140,000 compounds, 0.6% hits; in the data active = inhibition above about 25%
The depositor's hits bear a star.

SMILES	ROC1-CUL1 inh
Cc1cccc(N2CCN(C3NS(=O)(=O)C(c4ccc(Cl)cc4)C3C)CC2C)c1 (stereo not drawn)	1
Cc1ccc(C)c(OCC(=O)OCC(=O)C(C)(C)C)c1	-3
Cc1ccc(S(=O)(=O)Oc2cccc(/C=C3/C(=N)N4N=C(CC(C)C)SC4=NC3=O)c2)cc1	1
CCCN1C(=O)/C(=C/c2ccc(N(C)C)cc2)SC1=S	-5
O=C(/C=C\c1ccnc2ccccc12)NCc1ccc(Cl)cc1	-10
COc1ccc(N=CC2C(=O)Oc3ccccc3C2=O)cc1 (stereo not drawn)	0
CCOC(=O)N1CCC(NC(=O)CN2Cc3ccccc3OC(c3ccccc3OC)C2)CC1 (stereo not drawn)	-1
CCSc1nnc(NC(=O)c2cc(-c3ccc(C)o3)nc3ccccc23)s1	81*
CC1=NN(c2cc(Cl)ccc2Cl)C(=O)/C1=C\C1C(=O)NC(=O)N(c2ccc(C)cc2)C1=O (stereo not drawn)	-2
COc1cccc(CNC(=O)N2CCC(Cn3cc(CO)nn3)CC2)c1	36*
CCCOC(=O)c1cc(-c2ccc(/C=C3/C(=O)NN(c4ccc(CC)cc4)C3=O)o2)ccc1Cl	11
O=C(Nc1cc2nc3ccccc3nc2cc1NC(=O)c1cccc([N+](=O)[O-])c1)c1cccc([N+](=O)[O-])c1	0
N#C/C(=C\c1ccc(F)cc1)S(=O)(=O)c1ccccc1	9
Nc1nc2cc3nsnc3cc2s1	0
CCC(Oc1ccccc1F)C(=O)Nc1ccccc1C (stereo not drawn)	5
O=C1NN(c2ccc(F)c(Cl)c2)C(=O)/C1=C/c1ccc(-c2cccc(Cl)c2)o1	-8
COC(=O)c1ccc(/C=c2\sc3n(c2=O)C(c2ccc(Cl)cc2Cl)C2=C(N=3)c3ccccc3CC2)cc1 (stereo not drawn)	-6
CSc1ccc(C(=O)/C=C/c2ccccc2)cc1	3
N=C1/C(=C/c2cccc(OC(=O)c3cccs3)c2)C(=O)N=C2SC(c3cccs3)=NN12	95*
COc1cccc(N=C2CC(c3ccc(C(C)C)cc3)N(c3cccc(OC)c3)C2=O)c1 (stereo not drawn)	14
O=C(/C=C/c1ccco1)Nc1ccc2oc(-c3cccnc3)nc2c1	54*
COC(=O)[C@@H](NC(=O)CCC1(Cc2ccc(F)cc2)CCC(=O)N1)c1ccccc1 (stereo partly drawn)	18
CNc1ncc(-c2nc(-c3c(C)ncc4c3CCN(CC3CC3)C4)no2)cn1	2
CC1=Nc2c(ccc3c2C(C)(C)C(C)=N3)C1(C)C	-6
CCCCCCCCCC(=O)Nc1cc(C(=O)Nc2ccccc2)ccc1OC	-7
SMILES	ROC1-CUL1 inh
COc1ccc2c(O)c(C(=O)Nc3cc(C)on3)oc2c1	5
O=S(Cc1ccccc1F)c1nc(Cl)ns1 (stereo not drawn)	1
CNCc1cn(C2CCN(Cc3ccsc3)CC2)nn1	-5
O=C(O)c1cccc(N=C2C(=O)N(c3ccc(Cl)cc3Cl)C(=O)C2Cl)c1 (stereo not drawn)	-7
CCOC(=O)C1=C(c2ccccc2)N=c2s/c(=C\c3ccc([N+](=O)[O-])o3)c(=O)n2C1c1cccc(OC)c1 (stereo not drawn)	-5
COCCNC(=O)CCC1CCN(C2CCSC2)CC1 (stereo not drawn)	5
CS(=O)(=O)Oc1ccc2c(-c3ccccc3C(=O)O)c3ccc(=O)c(I)c-3oc2c1I	117*
Cc1ccc(N2NC(=O)/C(=C/c3ccc(-c4ccccc4F)o3)C2=O)cc1C	-2
COc1ccc(C(=O)N2CCOCC2)cc1S(=O)(=O)N1CCCC1	1
Cc1cccc(N2NC(=O)/C(=C\c3cccs3)C2=O)c1	-6
CC1(C)C(=O)C(C)(C)C12OC(c1ccccc1)(C(F)(F)F)CS2 (stereo not drawn)	-7
Cc1nc(SCC(=O)Nc2ccc3ccccc3c2)c2c3c(sc2n1)CCCC3	0
CSC1=N/C(=C\c2ccc(C(=O)O)cc2)C(=O)S1	50*
Cc1cc(OC(C)C(=O)N2CCCC(C)C2)ccc1Cl (stereo not drawn)	10
N=C1/C(=C/c2ccc(-c3ccccc3)o2)C(=O)N=C2SC(c3ccccc3Cl)=NN12	4
CCn1c(SCC(=O)Nc2cc(Cl)ccc2C)nnc1-c1ccccc1	-12
COc1ccc(C(=O)CSc2nc(-c3ccccc3)c(-c3ccccc3)[nH]2)cc1	4
CCOc1cc(/C=C2/C(=O)N(c3cccc(C(F)(F)F)c3)N=C2C)ccc1OCc1ccccc1	8
COc1ccc(NC(=O)CN2CCN(CCN=CC3C(=O)CC(C)(C)CC3=O)CC2)cc1	-4
Cc1ccc(Cl)cc1NC(=O)CSc1nnc(-c2ccccn2)n1Cc1ccco1	-3
O=[N+]([O-])c1cc(-c2ccncn2)sc1[N+](=O)[O-]	41*
CCOC(=O)C1=C(C)N=c2s/c(=C\c3cc4c(cc3Br)OCO4)c(=O)n2C1c1ccc(Cl)cc1 (stereo not drawn)	-3
COc1cc2nc(N(C)C)c(CNCc3ccccc3C(F)(F)F)cc2c(OC)c1OC	2
CC(=O)NS(=O)(=O)c1ccc(-c2ccc(/C=C3/C(=O)NN(c4cccc(C)c4)C3=O)o2)cc1	8
Cc1ccc(NC(=O)/C=C/c2ccc(Cl)cc2)c(Br)c1	-8
SMILES	ROC1-CUL1 inh
CC(C)(CC(=O)Nc1scc(-c2ccccc2)c1C(=O)O)CC(=O)Nc1scc(-c2ccccc2)c1C(=O)O	-10
CN(C)/C=C1\C(=O)N(c2c(Cl)cccc2Cl)c2cc(C=C(C#N)C#N)ccc21	34*
Cc1cccc(NC(=O)CN2C(=O)S/C(=C\c3cccn3-c3cccc(C(=O)O)c3)C2=O)c1	10
Cc1ccc(C)c(NC(=O)CCn2nc(C)c3c(C)n(-c4ccccc4)nc3c2=O)c1	34*
CCOC(=O)C1=C(C)N=c2s/c(=C\c3ccc4c(c3)OCO4)c(=O)n2C1c1ccc(OC)cc1 (stereo not drawn)	10
COc1cccc(/C=C/C(=O)c2ccccc2)c1	0
Cc1cc(C)c(NC(=O)c2ccccc2F)c(C)c1	-2
CCOc1cc(/C=C2\C(=O)NN(c3ccccc3)C2=O)cc(Cl)c1OCc1ccc(Cl)cc1	7
Cc1ccc(N=C2S/C(=C\c3ccc(O)cc3)C(=O)N2c2ccc(C)cc2)cc1	-9
CCCCCCCC1=NN2C(=N)/C(=C/c3ccc(-c4cccc(C(=O)O)c4)o3)C(=O)N=C2S1	97*
O=C(NNC(=O)c1cc2cc(Br)ccc2oc1=O)c1ccc(O)cc1O	44*
CCCOC(=O)c1cc(N2C(=O)c3cccc4cccc(c34)C2=O)ccc1Cl	-3
Oc1ccc2c(c1)c(-c1ccccc1)nn2-c1ccccc1	-2
CC(=O)Nc1ccc(C2=NNC(=O)CC2)cc1	-4
O=C(CCC(=O)OCC(=O)c1ccc(F)cc1)Nc1cccc(C(F)(F)F)c1	7
CN1C(=O)/C(=C\c2ccc(-c3ccccc3C(=O)O)o2)SC1=S	4
CCOc1ccc(N2C(=O)/C(=C/c3cc(C)n(C4CCCC4)c3C)C(=O)NC2=S)cc1	-4
O=c1/c(=C\c2cc(Cl)cc(Cl)c2O)sc2n1C(c1ccc(Cl)cc1Cl)C1=C(N=2)c2ccccc2CC1 (stereo not drawn)	35*
CCCC1=NN2C(=N)/C(=C/c3ccc(-c4cccc(C(=O)O)c4)o3)C(=O)N=C2S1	11
Cc1cccc(CN2CCN(C(=O)c3cn(C4CCCCC4)cc(C(=O)NC4CC4)c3=O)CC2)c1	7
COCC(=O)Oc1c(Sc2ccc(C)cc2)c(C)nn1C(C)(C)C	59*
COc1cc(NC(=O)COc2ccc(Cl)cc2C)ccc1NC(=O)c1cc2ccccc2o1	1
Cc1ccc(N2C(=O)NC(=O)C(C=Nc3ccc(O)c(C(=O)O)c3)C2=O)cc1 (stereo not drawn)	5
COc1cc2c(cc1OC)C1=C(C3=CCC(=O)[C@@]3(C)CC1)[C@H](C)S2	25*
CCCCCCCCCC(=O)OCCCN1CCN(C(=O)CCCCCCCCC)CC1	4
C=CCn1c(CNc2cccc3ccccc23)nnc1SC(C)C(=O)N/N=C/c1ccc(OC)cc1OC (stereo not drawn)	42*
CCc1ccc(N2NC(=O)/C(=C/c3ccc(OC(=O)c4cccs4)c(OC)c3)C2=O)cc1	8

Compound activity (PubChem)
